Test results reported in the supplement of paper PMC6555819.

These sequences were tested on VDR:RXRa (NR concentration 270 nM, RXRa partner concentration 90 nM) (assay: PBM binding z-score (relative to random genomic background probes); higher = stronger binding; sequences stand for … in GC…GCGATTGACAGCGTAGAATGAAGG).
Protocol: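 Protein-binding microarray (Agilent 4x180K custom design, double-stranded 60-nt probes: 5' GC cap, 34-nt variable region, 24-nt constant primer region; full probe sequence given). Purified or IVT nuclear receptor:RXRα heterodimers (3:1 NR:RXRα, mostly 270:90 nM) or homodimers were incubated for 1 h in PBS with 2% milk and no ligand, then detected with Alexa488 antibodies. Fluorescence from o1-orientation probes (~5 replicates averaged) was converted to z-scores against 500 random hg19 background probes. Variable regions are seed direct-repeat (DR0–DR5) sites, all their single-nucleotide variants and half-site ablations.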
For CGAACGAGGGCATGAGTTGATAGCAAATGCCGAT, the PBM binding z-score was 1.43.
Work on CGAACTAGGTCTTCCAGGACAGTGAATACATTGA yielded a PBM binding z-score of -0.0143.
TAGCCTAGGTCATGCGGGCGAGTATAGTGTCGGC gave a PBM binding z-score of 1.72.
For ACAGACAGGCGAGTGAAGGTAACTCAGCTGGACG, the PBM binding z-score was -0.451.
TCTTGTAGATCGAAGGTTAAGAAAGCCGAAGCCT was tested, and the PBM binding z-score was 0.313.
CTCGACAGGTCGGTTGAGGTGAGTATACGGATAA was tested, and the PBM binding z-score was 0.149.
With AGAATGAGGTTAAGATCAGGGAGACAGAATACAT the PBM binding z-score was 1.24.
In the case of GCTAGTTGGTCAGTAAAAGATCACACACCGGTCG, the PBM binding z-score was -0.204.
GGAACGAGCGCATTCGAGTTGATAGCATGGCGAT was tested, and the PBM binding z-score was -0.761.
CGTCCAAGGTCAGTAGGTCAGTGAAAGCGACGTG gave a PBM binding z-score of 3.29.
Sequence CCTTACGGGTCAAGGTTATAGAACGGGTGGTACG has a PBM binding z-score of 3.42.
Sequence TCTCGTAGATCAAAGGTTAAGAAAGCCGAAGCCT has a PBM binding z-score of 1.24.
Work on CCTAGCAGGCCAGGGTCACGCAAGCATTTCGCTT yielded a PBM binding z-score of 3.95.
GCGACTGGGGCATCAGCAGGGTACCATAACTTAA was tested, and the PBM binding z-score was -0.459.
Work on CAAACTCGGTCAAGGTCAAAGTCGGTTTGTGCCA yielded a PBM binding z-score of 4.95.
GGAACGAGGGCATTCGAGTTGCTAGCATGGCGAT gave a PBM binding z-score of 2.71.
For CAAACTAGGTCAAGAGGACAAAGTCCGCTTCCCG, the PBM binding z-score was 1.98.
With ATCTCTAGGTAAGACTCAGTTCAGTGCAGAACGC the PBM binding z-score was 0.866.
For CGTCAAAGTTCAGGGTAACGTAACAGAAAGCAGC, the PBM binding z-score was 2.8.
In the case of ACTACAGGGTCATCGTAGGCCAGAGTACGCACAG, the PBM binding z-score was 5.05.
Sequence CCGACTGGGGCGTAAGGTTACCATAAGCCAGCCC has a PBM binding z-score of 0.154.
In the case of CCTAGTTGGTCAAGGTCACACACGCTATAGGTAC, the PBM binding z-score was 4.26.
ATCAAAAGGTCGTGAGGTGAGTATACAGAAAGGC was tested, and the PBM binding z-score was 3.92.
In the case of CAAACTAGGTCAAGGTCAAAATCGGTTTGTGCCA, the PBM binding z-score was 4.7.
TTACCAAGGTGAGCTGAGGTCGTAGATCCAACTC gave a PBM binding z-score of 3.45.
AGAATGAGGTTAACATCAGGGAAACAGAATACAT showed a PBM binding z-score of 1.75.
CCTCGGAAGACAGAAGGTCAGAGCTGTCCGCTTT showed a PBM binding z-score of 1.01.
Sequence ACTAGCAGGCCAAGTTTGGGTCACTCGAACAAAG has a PBM binding z-score of 0.392.
CCTCGGAGGACAACGGGAGGTCAGAGCTGCCAGA gave a PBM binding z-score of 1.91.
Sequence CAGCCTAGGTCAGGCCCAGTATAGGAGGAACGTT has a PBM binding z-score of -0.208.
CCTTACAGGTCACTGACAGGTTATAGCATTTGGA showed a PBM binding z-score of 3.8.
ATATGTAGGTGACATCCGGGTCATTCAGGCTATG gave a PBM binding z-score of 4.
Sequence AGAATGAGGTTACCAAAGATCAGGCAAACGCTTG has a PBM binding z-score of 1.36.
For GCGACTGGGGCAAAGCAGGGTACCATAAGGTTGG, the PBM binding z-score was -0.276.
AGTCAAAGTTCACTAGGAAACGTAAGATTCAGCT was tested, and the PBM binding z-score was 3.48.
ATCTCTAGGTAACAAGTTCGGTGAAAGAGAGGAC showed a PBM binding z-score of 0.955.
Sequence TCGAGTAGGTTACCAATGGGGCATTCATCTTTCT has a PBM binding z-score of 0.117.
In the case of TCTCGGAGGACGCGAAGGTCAGAGCTTTCCAGAG, the PBM binding z-score was 1.23.
TCTCCGAGGACACGAAAGGTCAGAGCTCGACATC was tested, and the PBM binding z-score was 3.72.
CCTTACGGGTTAAGGTTATAGCACGGGTGGTACG was tested, and the PBM binding z-score was 0.894.
